Test systems include NCI-H23 lung; NCI-H226 lung; NCI-H322M lung; HOP-62 NSCLC; NCI-H460 lung; HOP-92 NSCLC; NCI-H522 lung; A549/ATCC NSCLC; 786-0 renal; COLO 205 colon.
Assay in all cases: NCI-60 one-dose screen, 48 h (100 = growth as untreated, 0 = no growth, -100 = all killed)
Conditions in all cases: 10 µM unless noted

This note sets out measurements from PubChem BioAssay (NCI).

The panel holds about 83,000 compounds, 20% with a hit somewhere; the sample as a whole holds those more often.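 Treatment: one concentration, 48 hours, 96-well format. Scoring: percent growth, with anything below 10 considered active.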 Unmarked numbers belong to inactive results. Active and inactive are the calls of the source.

With `CC/C=C\C[C@H](O)C/C=C1/C(=O)C(Cl)=C[C@@H]1C/C=C\CCCC(=O)O`, the growth in the experiment with NCI-H23 lung is 70.2%; with NCI-H226 lung it was 89.6%; with NCI-H322M lung, 94.5%; in the experiment on HOP-62 NSCLC it was 96.8%; with NCI-H460 lung, 97.7%; in the experiment with HOP-92 NSCLC it was 98.3%. The growth with NCI-H522 lung was -68.1% (active); with A549/ATCC NSCLC, 100%; in the experiment with 786-0 renal it was 75.2%; with COLO 205 colon, 47.6%.

As for `COc1cc(NC(=O)c2cc3ccccc3nc2Nc2ccc(F)cc2)cc(OC)c1OC`, the growth is 39.8% in the experiment with NCI-H23 lung; 43% with NCI-H226 lung; 65.8% with NCI-H322M lung; 83.2% in the experiment with HOP-62 NSCLC; 40.3% in the experiment with NCI-H460 lung; 28.5% with HOP-92 NSCLC. For the same compound, the growth was 49.8% in the experiment with NCI-H522 lung, 42.8% with A549/ATCC NSCLC, 53.5% with 786-0 renal and 38% in the experiment on COLO 205 colon.

On to `O=c1c2cccc3c(Nc4ccc(F)cc4)ccc(c32)c2nc3ccccc3n12`, for which the growth in the experiment on NCI-H23 lung is 83.8%; in the experiment with NCI-H226 lung it was 92.7%; in the experiment on NCI-H322M lung, 67.8%; in the experiment on HOP-62 NSCLC, 87.5%; with NCI-H460 lung, 77.9%; in the experiment on HOP-92 NSCLC, 53.2%. Moreover, the growth is 82% in the experiment with NCI-H522 lung, 96.1% in the experiment on A549/ATCC NSCLC, 97.5% in the experiment on 786-0 renal and 84.5% in the experiment with COLO 205 colon.

For `COc1ccc(/C=C2\C(=O)N(C(=O)c3csc(NC(C)=O)n3)N=C2C)cc1`, the growth with NCI-H23 lung is 102%; with NCI-H226 lung it was 104%; in the experiment on NCI-H322M lung, 96.7%; with HOP-62 NSCLC, 100%; in the experiment with NCI-H460 lung it was 105%; in the experiment with HOP-92 NSCLC, 99.8%. The growth with NCI-H522 lung was 85.2%; with A549/ATCC NSCLC, 97.3%; in the experiment on 786-0 renal it was 100%; in the experiment on COLO 205 colon it was 99.3%.

On to `O=S(=O)(NCCCNc1cc(-c2cn(-c3ccccc3)nc2-c2cccc(O)c2)ccn1)c1ccc(Br)cc1`, for which the growth is 25.2% in the experiment with NCI-H23 lung; 22.2% in the experiment with NCI-H226 lung; 20.7% with NCI-H322M lung; 15.8% in the experiment with HOP-62 NSCLC; 5.69% (active) in the experiment on NCI-H460 lung; -5.67% (active) in the experiment on HOP-92 NSCLC. Moreover, the growth in the experiment on NCI-H522 lung is 25.6%; with A549/ATCC NSCLC, 17.4%; with 786-0 renal it was -9.38% (active); with COLO 205 colon it was -70.3% (active).

Regarding `CCCCCCCN(CCCCCCC)C(=N)c1ccc(OC)c2ccccc12`, the growth with NCI-H23 lung was -70.2% (active); with NCI-H226 lung it was -73.1% (active); with NCI-H322M lung it was -89% (active); in the experiment with HOP-62 NSCLC, -85.9% (active); in the experiment with NCI-H460 lung it was -92% (active); in the experiment with HOP-92 NSCLC, -86.6% (active). The growth in the experiment on NCI-H522 lung is -75.2% (active); in the experiment on A549/ATCC NSCLC it was -83.7% (active); in the experiment on 786-0 renal, -90.7% (active); in the experiment on COLO 205 colon, -73% (active).

For the compound `Clc1nc(Cl)c2ncn(C/C=C/Cn3cnc4c(Cl)nc(Cl)nc43)c2n1`, the growth is 94.7% in the experiment with NCI-H23 lung; 94.2% in the experiment with NCI-H226 lung; 94.6% with NCI-H322M lung; 94.3% with HOP-62 NSCLC; 84.5% in the experiment on NCI-H460 lung; -13.3% (active) with HOP-92 NSCLC. Besides, the growth with NCI-H522 lung was 27.7%; in the experiment with A549/ATCC NSCLC, 71.6%; with 786-0 renal, 93.2%; in the experiment on COLO 205 colon, 63.3%.

`C=CCc1cc(Cl)cc2c(OC(C)=O)c(C(C)=O)c(-c3ccccc3)nc12`: the growth in the experiment with NCI-H23 lung was 91.8%; in the experiment with NCI-H226 lung it was 103%; with NCI-H322M lung, 106%; in the experiment with HOP-62 NSCLC, 89.2%; in the experiment with NCI-H460 lung, 106%; in the experiment with HOP-92 NSCLC it was 105%. Further, the growth in the experiment on NCI-H522 lung is 96.4%; in the experiment on A549/ATCC NSCLC it was 102%; with 786-0 renal it was 107%; in the experiment on COLO 205 colon it was 108%.

For `COc1cccc(NC(=O)c2sc3nc4c(cc3c2N)CCCC4)c1`, the growth in the experiment with NCI-H23 lung is 32.3%; with NCI-H226 lung, 57.2%; in the experiment on NCI-H322M lung it was 38.9%; in the experiment on HOP-62 NSCLC it was 27.7%; in the experiment with NCI-H460 lung, 12%; in the experiment with HOP-92 NSCLC it was 43.6%. The growth in the experiment with NCI-H522 lung was 4.31% (active); in the experiment on A549/ATCC NSCLC it was 17.4%; with 786-0 renal, 34.3%; with COLO 205 colon it was 49.2%.

Turning to `CCc1cccc(C)c1NC(=O)c1sc2nc3c(cc2c1N)C(=O)CCC3`, the growth in the experiment with NCI-H23 lung was 39.1%; with NCI-H226 lung, 62.1%; with NCI-H322M lung it was 51.3%; in the experiment on HOP-62 NSCLC it was 23.3%; in the experiment on NCI-H460 lung it was 8.12% (active); in the experiment with HOP-92 NSCLC, 79.2%. The growth in the experiment on NCI-H522 lung is -0.871% (active); with A549/ATCC NSCLC, 22.9%; in the experiment on 786-0 renal it was 38.7%; in the experiment with COLO 205 colon, -7.24% (active).

For the compound `COc1ccc(-c2nnc(COc3ccc(NC(=O)Nc4ccc(Cl)c(C(F)(F)F)c4)cc3F)o2)cc1`, the growth was -20.2% (active) in the experiment with NCI-H23 lung; 33.5% with NCI-H226 lung; 33% in the experiment with NCI-H322M lung; 36.4% in the experiment on HOP-62 NSCLC; -25.4% (active) with NCI-H460 lung; -13.4% (active) with HOP-92 NSCLC. In addition, the growth was -54.6% (active) with NCI-H522 lung, 11.1% with A549/ATCC NSCLC, 24.7% in the experiment with 786-0 renal and -7.23% (active) with COLO 205 colon.

Turning to `CCN1C(=O)N(CC)C2C1NN=c1s/c(=C3\C(=O)N(C4CCCC4)c4ccccc43)c(=O)n12` (stereo not given), the growth in the experiment with NCI-H23 lung was 20.1%; with NCI-H226 lung, 99.8%; with NCI-H322M lung, 53%; with HOP-62 NSCLC it was 8.41% (active); with NCI-H460 lung, -1.48% (active); in the experiment on HOP-92 NSCLC it was 28.1%. For the same compound, the growth in the experiment on NCI-H522 lung is -5.34% (active); with A549/ATCC NSCLC, 25.3%; in the experiment with 786-0 renal it was 14.1%; in the experiment on COLO 205 colon it was -29.2% (active).

With `NCCSC(c1ccccc1)(c1ccccc1)c1ccccc1`, the growth was 25.1% in the experiment with NCI-H23 lung; 68.6% in the experiment with NCI-H226 lung; 29.5% with NCI-H322M lung; 40.8% with HOP-62 NSCLC; 7.06% (active) in the experiment on NCI-H460 lung; -2.14% (active) in the experiment on HOP-92 NSCLC. The growth with NCI-H522 lung is -20.7% (active); with A549/ATCC NSCLC, 19.9%; in the experiment on 786-0 renal it was 37.9%; in the experiment with COLO 205 colon, -42.8% (active).

As to `CCN1C(=O)/C(=c2\sc3n(c2=O)C2C(NN=3)N(CC)C(=S)N2CC)c2ccccc21` (stereo not given), the growth was 101% with NCI-H23 lung; 92.3% in the experiment on NCI-H226 lung; 103% in the experiment on NCI-H322M lung; 79.2% in the experiment on HOP-62 NSCLC; 107% in the experiment with NCI-H460 lung; 99.2% in the experiment on HOP-92 NSCLC. The growth is 91.9% in the experiment on NCI-H522 lung, 106% in the experiment with A549/ATCC NSCLC, 99.5% with 786-0 renal and 103% in the experiment on COLO 205 colon.
